What is called AC50 is the concentration at which the activity in the assay is half-maximal.

Calls of active or inactive are those of the source. Rule for the calls: active = hit-call score of the fitted dose curve at least 0.9, where 1 is the maximum; inactive = score below 0.9.

Read-out in the assay: Transforming growth factor beta 1 (TGFb1), TGFB1 (gene 7040)
In words: BSK_KF3CT_TGFb1: BioMAP Diversity Plus: KF3CT Assay for Transforming growth factor beta 1 (TGFb1) Biomarker Activity (AID 2283072). The following applies: primary human keratinocytes with fibroblasts; actives raise or lower the signal. As for the experimental part: BSK_KF3CT is a cell-based, multiplexed-readout assay that uses keratinocytes and foreskin fibroblasts, a human skin primary cell co-culture, with measurements taken at 24 hours after chemical dosing in a 96-well plate.BSK_KF3CT_TGFb1 is an assay component measured in the BSK_KF3CT assay. It measures TGF-b1 antibody related to regulation of gene expression using ELISA technology.Data from the assay component BSK_KF3CT_TGFb1 was analyzed into 1 assay endpoint. This assay endpoint, BSK_KF3CT_TGFb1, was analyzed with bidirectional fitting relative to DMSO as the negative control and baseline of activity. Using a type of binding reporter, gain or loss-of-signal activity can be used to understand changes in the signaling as they relate to the gene TGFB1. Furthermore, this assay endpoint can be referred to as a primary readout, because this assay has produced multiple assay endpoints where this one serves a signaling function. To generalize the intended target to other relatable targets, this assay endpoint is annotated to the growth factor intended target family, where the subfamily is transforming growth factor beta.
The levels of cell surface (or secreted, indicated by the prefix "s") biomarker endpoints were measured by ELISA. Overt cytotoxicity to cells in confluent adherent cultures (all systems other than the BT system) was assessed by measuring total protein levels using sulforhodamine B (SRB) staining in parallel cultures at the time of biomarker measurements, indicated as SRB endpoints. For proliferation assays for adherent cell types, individual cell types are cultured at sub-confluence and relative cell numbers quantified by SRB staining at time points optimized for each system (48 h: 3C and CASM3C systems; 72 h: BT and HDF3CGF systems; 96 h: SAg system). SRB was performed by staining cells with 0.1% SRB after fixation with 10% TCA and reading wells at 560 nm.Viability and proliferation of PBMC (T cells) was quantified by Alamar Blue reduction for the SAg and BT systems. For PBMC viability (referred to as PBMC Cytotoxicity within the assay endpoint names), cells were plated (75,000/well in a 96-well plate) and then chemical samples added for 1 h before addition of activators, SEB and TSST-1 (20 ng/mL final concentration each). Cells were incubated for 90 h. Then, Alamar Blue (20 uL/well) (Invitrogen, Cat DAL1100) was added for 6 h, and the plates were read with a fluorescence microplate reader at 546/580 nm (excitation/emission). For PBMC proliferation, cells were plated and activated as above but incubated for only 16 h prior to addition of Alamar Blue. Plates were read after 6 h.
For the compound `CNC(=O)N(C)c1nnc(C(C)(C)C)s1`, the outcome was inactive.

Consider `COCC(C)N(C(=O)CCl)c1c(C)csc1C` (stereo not given), for which the result was inactive.

For the compound `CC(C)N1C(=O)N(c2ccccc2)CSC1=NC(C)(C)C`, the outcome was inactive.

In the case of `O=P(O)(O)CCCl`, the outcome was inactive.

Turning to `C=CCOC(=O)C(C)(C)OC(=O)c1cc(-n2c(=O)cc(C(F)(F)F)n(C)c2=O)ccc1Cl`, the outcome was inactive.

As for `Clc1cccc(C(Cl)(Cl)Cl)n1`, the outcome was inactive.

Take `Cc1c(COC(=O)[C@@H]2[C@H](/C=C(\Cl)C(F)(F)F)C2(C)C)cccc1-c1ccccc1`: the result was inactive.

With `Cc1ccc(N=CN(C)C=Nc2ccc(C)cc2C)c(C)c1`, the result was inactive.

With `Nc1c(Cl)c(Cl)nc(C(=O)O)c1Cl`, the outcome was inactive.

Turning to `C=C(C)CN(CC)c1c([N+](=O)[O-])cc(C(F)(F)F)cc1[N+](=O)[O-]`, the outcome was inactive.

In the case of `COCC(=O)N(c1c(C)cccc1C)C(C)C(=O)OC` (stereo not given), the result was inactive.

For the compound `CCOP(=O)(OCC)Oc1nc(Cl)c(Cl)cc1Cl`, the outcome was inactive.

`COc1cc(Cl)c(OC)cc1Cl`: the outcome was inactive.

`COP(=S)(OC)SCn1nnc2ccccc2c1=O`: the result was inactive.

Take `Cc1cc(C)nc(Nc2ccccc2)n1`: the outcome was inactive.

For `Cc1cnc(C2=NC(C)(C(C)C)C(=O)N2)c(C(=O)O)c1` (stereo not given), the outcome was inactive.

As for `COc1cc(OC)nc(NC(=O)NS(=O)(=O)c2ncccc2OCC(F)(F)F)n1`, the result was inactive.

For the compound `CCCCC(O)(Cn1cncn1)c1ccc(Cl)cc1Cl` (stereo not given), the outcome was inactive.

For `Cn1c(-c2ccccc2)cc(-c2ccccc2)[n+]1C`, the result was inactive.

As for `CCOC(=O)C(C)OC(=O)c1cc(Oc2ccc(C(F)(F)F)cc2Cl)ccc1[N+](=O)[O-]` (stereo not given), the outcome was inactive.

In the case of `N#Cc1c(Cl)cccc1Cl`, the result was inactive.

As to `CCOc1nc(F)cc2nc(S(=O)(=O)Nc3c(Cl)cccc3Cl)nn12`, the result was inactive.

On to `CCCN(CC)CC1COC2(CCC(C(C)(C)C)CC2)O1` (stereo not given), for which the outcome was inactive.

Take `CCCCOCN(C(=O)CCl)c1c(CC)cccc1CC`: the concentration at half-maximal activity (AC50) is 32.7 µM (active).

In the case of `CCNC(=O)NC(=O)C(C#N)=NOC`, the result was inactive.

For `CSC(=O)c1c(C(F)F)nc(C(F)(F)F)c(C(=O)SC)c1CC(C)C`, the result was inactive.

As for `CCOc1cc(C(C)(C)C)ccc1C1COC(c2c(F)cccc2F)=N1` (stereo not given), the AC50 was 33 µM (active).

Take `CC(C)NC(=O)N1CC(=O)N(c2cc(Cl)cc(Cl)c2)C1=O`: the outcome was inactive.

For `Clc1nc(Cl)nc(Nc2ccccc2Cl)n1`, the outcome was inactive.

Consider `COC(=O)c1c(C(F)F)nc(C(F)(F)F)c(C2=NCCS2)c1CC(C)C`, for which the outcome was inactive.

As for `CC(C)(C)C(=O)C(Oc1ccc(Cl)cc1)n1cncn1` (stereo not given), the outcome was inactive.

For the compound `COP(=O)(OC)O/C(C)=C/C(=O)N(C)C`, the outcome was inactive.

In the case of `COP(=S)(OC)Oc1ccc([N+](=O)[O-])c(C)c1`, the outcome was inactive.

Consider `CS(=O)(=O)c1ccc(C(=O)C2C(=O)CCCC2=O)c([N+](=O)[O-])c1`, for which the result was inactive.

Consider `CCOc1nc(C(Cl)(Cl)Cl)ns1`, for which the outcome was inactive.

For the compound `CC(C)Nc1nc(Cl)nc(NC(C)C)n1`, the outcome was inactive.

Consider `CO/N=C(/C1=NOCCO1)c1ccccc1Oc1ncnc(Oc2ccccc2Cl)c1F`, for which the outcome was inactive.

With `OC(c1ccc(Cl)cc1)(c1ccc(Cl)cc1)C(Cl)(Cl)Cl`, the half-maximal activity concentration (AC50) is 9.69 µM (active).

Turning to `CCC(C)n1c(=O)[nH]c(C)c(Br)c1=O` (stereo not given), the outcome was inactive.

Take `CCN(CC)c1nc(C)cc(OP(=S)(OC)OC)n1`: the outcome was inactive.

For the origin of these results see PubChem BioAssay (EPA / NIEHS).
